A short description of assay [1]: NCI Yeast Anticancer Drug Screen. Data for the rad50 strain (AID 155).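 Note: 0% = growth of vehicle-only cultures of the same strain.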 The conditions noted are these: S. cerevisiae rad50 strain growth inhibition; at 50.0 µM; hits give high values. The gist of the method: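 Relative growth inhibition (compound vs vehicle) was measured in yeast with a defined repair-gene alteration.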
Assay [2] in a line: NCI Yeast Anticancer Drug Screen. Data for the mec2-1 strain (AID 157). The conditions noted are these: S. cerevisiae mec2-1 strain, at 50.0 µM, hits give high values. The gist of the method:
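Vehicle-treated cultures served as reference for growth inhibition of compound-exposed mec2-1 yeast.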

Assay [3] is described as follows: NCI Yeast Anticancer Drug Screen. Data for the sgs1 mgt1 strain (AID 161).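 Note: 0% = growth of cultures given vehicle only.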 The conditions noted are these: S. cerevisiae sgs1 mgt1 strain, at 50.0 µM, hits give high values. Summed up:
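Read-out: growth inhibition vs vehicle controls. Cells: mutant yeast strain deficient in DNA damage repair.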

Assay [4] can be described thus: NCI Yeast Anticancer Drug Screen. Data for the cln2 rad14 strain (AID 165).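 Note: 0% = growth equal to vehicle treated cultures.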 Conditions: S. cerevisiae cln2 rad14 strain, at 50.0 µM, hits give high values. The gist of the method:
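Each compound was tested on cln2 rad14 yeast. Inhibition of growth was calculated against vehicle-exposed controls.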

Assay [5] in a line: NCI Yeast Anticancer Drug Screen. Data for the bub3 strain (AID 167). Conditions: S. cerevisiae bub3 mutant strain, at 50.0 µM, hits give high values. The gist of the method:
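Screening used yeast with an engineered genetic alteration affecting cell cycle control. Compound-exposed cultures were compared with vehicle cultures, and reduced growth was taken as inhibition.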

Assay [6] can be described thus: NCI Yeast Anticancer Drug Screen. Data for the mlh1 rad18 strain (AID 175). The conditions noted are these: S. cerevisiae mlh1 rad18 strain growth inhibition; at 50.0 µM; hits give high values. The gist of the method:
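Vehicle-treated cultures served as the reference for growth inhibition in a yeast strain carrying DNA damage repair alterations exposed to each compound.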

Compounds without any hit were thinned out: in the full panel of roughly 79,000, 15% have a hit. A number with no mark means an inactive call. The source made the active and inactive calls. Cut-off read from the data, not from the text of the source: active = growth inhibition above about 70%; inactive = the rest.

In the case of `CCCCCCCCCCC1OCC(C)(C)CO1`, the growth inhibition in assay [1] was 10.3%; in assay [2] it was -12.2%; in assay [3], 17.4%; in assay [4], -7.5%; in assay [5], 1.65%; in assay [6], 11.4%.
As to `O=C(CC(=O)Nc1ccccc1)NNC(c1cc(N=Nc2ccc(Br)cc2)ccc1O)P(O)O` (stereo unspecified), the growth inhibition was -4.65% in assay [1]; 6.25% in assay [2]; -10.4% in assay [3]; -3.2% in assay [4]; -14% in assay [5]; -38% in assay [6].
Turning to `CCOc1ccccc1NC(=O)C(=O)CC(=O)c1sc(Nc2nnc(-c3ccc(Cl)c(Cl)c3)o2)nc1C`, the growth inhibition in assay [1] is 20.5%; in assay [2], -11.6%; in assay [3], 21.1%; in assay [4], 21.4%; in assay [5], 31.4%; in assay [6] it was 17.8%.
In the case of `COc1cc2c(oc(=O)c3cc4cc([Si](C)(C)C)oc4c(OC)c32)c2cccc(O)c12`, the growth inhibition is -0.5% in assay [1]; -27.4% in assay [2]; -26.6% in assay [3]; -23.2% in assay [4]; 6.9% in assay [5]; -8.25% in assay [6].
`OC(c1ccccc1)(c1ccccc1)c1ccccc1CNc1ccccc1`: the growth inhibition in assay [1] is 45.5%; in assay [2], 30.4%; in assay [3] it was 26.2%; in assay [4], 8%; in assay [5] it was 19.8%; in assay [6] it was 49.8%.
Take `O=C(O)/C(=C\c1ccncc1)c1cccc2ccccc12`: the growth inhibition in assay [1] was 0.85%; in assay [2], -12%; in assay [3], -37.4%; in assay [4], -24.9%; in assay [5] it was -32%; in assay [6], -9.65%.
With `C/C(=N\Sc1cccc([N+](=O)[O-])c1)c1ccccc1O`, the growth inhibition in assay [1] was 91.2% (active); in assay [2] it was 96.5% (active); in assay [3] it was 96.2% (active); in assay [4] it was 90.8% (active); in assay [5], 94% (active); in assay [6], 96% (active).
In the case of `C=C(C)C(=O)OCC(CC)(COC(=O)C(=C)C)COC(=O)C(=C)C`, the growth inhibition in assay [1] was -9.25%; in assay [2], -19.6%; in assay [3], 8.35%; in assay [4] it was -2.05%; in assay [5], 18.6%; in assay [6], 0%.
On to `CN/N=C(\C(=O)Nc1ccc([N+](=O)[O-])cc1[N+](=O)[O-])C1NC(=O)NC1=O` (stereo unspecified), for which the growth inhibition in assay [1] was 23.8%; in assay [2], 20.1%; in assay [3], 1.95%; in assay [4], 5.05%; in assay [5], 15.9%; in assay [6], -10.9%.
Turning to `CN1C2C=CC(=O)C1C1C(=O)N(c3ccccc3)C(=O)C12` (stereo unspecified), the growth inhibition is 25.2% in assay [1]; 45.1% in assay [2]; 54% in assay [3]; 31.4% in assay [4]; 23.8% in assay [5]; 27.1% in assay [6].
For the molecule `Cc1c(C(=O)/C=C/c2ccc(N(C)C)cc2)c(=O)n(-c2ccccc2)n1C`, the growth inhibition in assay [1] is -7%; in assay [2] it was -45.1%; in assay [3], -36.1%; in assay [4] it was -8.85%; in assay [5], -29.7%; in assay [6], -20.1%.
Regarding `O=C1c2cc3c(cc2CC1Cc1ccc2c(c1)CCC2)CCC3` (stereo unspecified), the growth inhibition in assay [1] was -28.8%; in assay [2], -23.8%; in assay [3], -33.2%; in assay [4], -34%; in assay [5] it was -20.5%; in assay [6] it was -33.1%.
With `COc1ccc(CCN=Cc2ccc(Cl)cc2)cc1OC`, the growth inhibition in assay [1] is -3.55%; in assay [2], -28.4%; in assay [3] it was 15.4%; in assay [4], -1.2%; in assay [5] it was -17.1%; in assay [6] it was -10.6%.
Turning to `CC(=O)[C@H]1C[C@@H](CC(=O)O)C1(C)C`, the growth inhibition is -0.55% in assay [1]; -11.8% in assay [2]; -10.6% in assay [3]; -6% in assay [4]; -3.25% in assay [5]; -3.15% in assay [6].
With `COc1cc(C)n2nnnc2n1`, the growth inhibition in assay [1] is 9.5%; in assay [2], -6.2%; in assay [3], 0.2%; in assay [4], -15.8%; in assay [5] it was 1.3%; in assay [6], -9.4%.
Take `C=CCCC(C)N(C(=O)OC(C)(C)C)S(=O)(=O)c1ccc(C)cc1` (stereo unspecified): the growth inhibition in assay [1] was 16.6%; in assay [2], -13.2%; in assay [3] it was 4.85%; in assay [4], -9.3%; in assay [5] it was -4%; in assay [6], 0.45%.
On to `O=C(COc1ccc(Cl)c(Cl)c1)Nc1cccc(C(=O)CCl)c1`, for which the growth inhibition in assay [1] was 36.6%; in assay [2], 50%; in assay [3] it was 45.5%; in assay [4] it was 9.1%; in assay [5], 81.3% (active); in assay [6], 62.8%.
Regarding `CC(CN(C)C)CN1c2ccccc2Sc2ccccc21` (stereo unspecified), the growth inhibition in assay [1] is -6.7%; in assay [2] it was -2.4%; in assay [3], -7%; in assay [4], -2.95%; in assay [5], 5.65%; in assay [6], 8.35%.
For `OCCCCCCO`, the growth inhibition is -2.55% in assay [1]; -15.6% in assay [2]; 16.1% in assay [3]; -16.7% in assay [4]; 4.3% in assay [5]; 12.3% in assay [6].
For the molecule `CC(=O)OC1COC(NC(=O)N(CCCl)N=O)C(OC(C)=O)C1OC(C)=O` (stereo unspecified), the growth inhibition is 6.25% in assay [1]; 7.55% in assay [2]; -25.8% in assay [3]; -11.2% in assay [4]; -31.2% in assay [5]; 48.8% in assay [6].
Turning to `COC(=O)c1nc(=S)[nH]c(C(=O)OC)c1C(=O)/C=C/c1ccccc1`, the growth inhibition in assay [1] is 0.1%; in assay [2], -1.7%; in assay [3], 8.05%; in assay [4], -14.2%; in assay [5], -1.75%; in assay [6], 11.8%.

Values taken from PubChem BioAssay (NCI).
